# Data reported in PubChem BioAssay AID504894 (National Center for Advancing Translational Sciences (NCATS), 2011).
# Out of some 330,000 compounds screened, fewer than 10 were called active. The call rests on the fitted dose curve; in most records, active means well fitted activation curve with a large enough effect; inconclusive means small, poorly fitted or top-dose-only effect, or another doubt; inactive means no such curve, though single readings can be large or run the other way. Not all results are given here.
# Test: Activators of T cell receptors: qHTS campaign
# Details: primary human leukocytes, anti-CD3, IL-2 HTRF, 48 h; series mostly up to 9.22 µM
# Description: Normally activation of naive T cells requires two signals. 1. A signal through the T cell receptor (TCR) which provides antigen specificity to the response. 2. Signals through co-stimulatory molecules, which are necessary for proliferation, survival and cytokine production. In the absence of co-stimulatory signals T cells are not effectively activated, and may even be rendered anergic or unresponsive to subsequent signaling. This lack of costimulation has been shown in multiple model systems to be a major factor in the limited strength and effectiveness of anti-tumor T cell responses. The goal of this project is to identify small molecule compounds that will stimulate T cell activation in the presence of TCR signaling but in the absence of co-stimulatory signals, thereby allowing activation of naive T cells in the absence of co-stimulation. Identification of such compounds would have clear experimental and clinical applications in instances where desirable antigen-specific immune responses are not generated due to a lack of co-stimulation, for example in the generation of anti-tumor responses. In collaboration between the National Cancer Institute and NIH Chemical Genomics Center, a high-throughput amenable screen was developed to discover small molecules that co-stimulate and activate human T cell receptors. The screen will be carried out using a novel homogeneous time resolved fluorescence energy transfer (HTRF) assay to measure production of the cytokine IL-2 by activated T cells and will be tested against the NIH Molecular Libraries Small Molecule Repository (MLSMR). NIH Chemical Genomics Center [NCGC] NIH Molecular Libraries Probe Centers Network [MLPCN] MLPCN Grant: MH090820-01 Assay Submitter (PI): Richard Hodes, National Cancer Institute, NIH
# Primary human leukocytes are incubated with a-CD3 beads and compounds for 48 hr. The amount of secreted IL-2 is then assayed with a HTRF IL-2 kit. The presence of IL-2 cytokine captures the detection reagents and brings the a-IL-2-K and a-IL-2-d2 into close proximity. Upon excitation with 320nm light, the europium cryptate is capable of transferring energy to acceptor molecules within close proximity, resulting in acceptor molecule emission at 665nm.
row,Compound,outcome
1,O=C(O)C1C2C=CC(O2)C1C(=O)Nc1ccccn1 (centres undefined),inactive
2,O=C(NCc1ccccc1)c1cccc(NC(=O)C2CCCCC2)c1,inactive
3,O=C(NCCc1ccccc1)c1cccc(NC(=O)c2ccccc2)c1,inactive
4,CCOc1ccc(CCNC(=O)COC(=O)C2CCN(S(=O)(=O)c3ccccc3)CC2)cc1OCC,inactive
5,COc1ccc(-c2ccc3c(c2)[C@@H]2C[C@H](N(C)S(=O)(=O)c4ccccc4)[C@H]([C@H](C)O)C(=O)N2CC3)cc1,inactive
6,Oc1c(CN2CCOCC2)ccc(CN2CCOCC2)c1O,inactive
7,COc1ccc(C2NCCCC2c2ccccc2)cc1 (centres undefined),inactive
8,O=C(NN=Cc1ccccc1)c1ccccc1,inactive
9,CCC1(C)COC(c2ccc(OC)c(OC)c2)OC1 (centres undefined),inactive
10,Cc1ccccc1N1CCN(C(=O)c2cccnc2)CC1,inactive
11,CSCCC(NC(=O)COc1ccccc1)C(=O)N1CCN(c2cccc(C(F)(F)F)c2)CC1 (centres undefined),inactive
12,O=S1(=O)CCOC[C@H](Cc2ccccc2)N1Cc1ccccc1Br,inactive
13,CC(Nc1ccc([N+](=O)[O-])cc1[N+](=O)[O-])c1ccccc1 (centres undefined),inactive
14,NN=C(NN=Cc1ccccc1)c1ccccc1,inactive
15,Cn1c(=S)sc2ccc3ccccc3c21,inactive
16,Nc1ncnc2c1cnn2C1CC(O)C(CO)O1 (centres undefined),inactive
17,COc1ccc(CS(=O)/C(Cl)=C(/Cl)C(=O)Nc2ccc(OC)nc2)cc1 (centres undefined),inactive
18,N=C1c2ccccc2-c2ccccc21,inactive
19,C/C(=N\Nc1ccccc1)c1cccs1,inactive
20,CCCCCCCCNS(=O)(=O)CCNC1CCCCC1,inactive
21,O=S1(=O)CSCS(=O)(=O)C1,inactive
22,Cc1ccc(SCC(=O)N2CCN(c3ccc(F)cc3)CC2)cc1,inactive
23,Cc1nc(Nc2ccccc2C)c2cnn(C)c2n1,inactive
24,COc1ccc(NC(=O)/C(N=Nc2cccc(S(=O)(=O)Nc3ccc(SC(F)F)cc3)c2)=C(\C)O)cc1,inactive
25,O=C1CC[C@@H]2CC3(C[C@@H]4CCN1[C@H]24)Nc1cc([N+](=O)[O-])ccc1NC3=NC1CCCCC1 (some centres undefined),inactive
26,N#CC1=C(N)Oc2cc(N)ccc2C1c1ccccc1 (centres undefined),inactive
27,CN(CCc1ccccc1)C(=O)c1cccc(NC(=O)Cc2cccc(NC(=O)C3CCCN(C(=O)C4CCC4)C3)c2)c1 (centres undefined),inactive
28,COc1ccc(Nc2ccc3ccccc3c2)cc1,inactive
29,COC1=NC2=NCCN2C(OC)=N1,inactive
